Reference: PubChem BioAssay (NCI)
About 79,000 compounds went through this panel and 15% of them were active in at least one assay; those are over-represented in the sample as a whole. Unmarked numbers belong to inactive results. Active and inactive are the calls of the source. Cut-off read from the data, not from the text of the source: active = growth inhibition above about 70%; inactive = the rest.

Assay: NCI Yeast Anticancer Drug Screen. Data for the rad52 strain (AID 147);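 note: 0% = growth of vehicle-treated control cultures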
Conditions: S. cerevisiae rad52 mutant growth inhibition, stronger effect = higher value
Method: Growth inhibition of yeast strains with defined genetic alterations is measured as a screen for potential anti-cancer activity. Selected strains with alterations in DNA damage repair or cell cycle control were exposed to compounds and growth inhibition was measured relative to vehicle treated controls. The strain used in this assay is rad52

| Structure (SMILES) | growth inhibition (at 1.2 µM) [%] | growth inhibition (at 3.7 µM) [%] | growth inhibition (at 11.0 µM) | growth inhibition (at 33.0 µM) | growth inhibition (at 100.0 µM) |
| --- | --- | --- | --- | --- | --- |
| Nc1ccc(Cl)cc1C(=O)c1ccccc1 | -15 | -16 | -15% | 46% | 97% (active) |
| Oc1ccc2nc3ccccc3nc2c1 | -1 | 4 | 24% | 64% | 95% (active) |
| C[C@]12CC[C@H](O)CC1=CC[C@@H]1[C@@H]2CC[C@]2(C)C(=O)CC[C@@H]12 | -54 | -47 | -46% | 69% | 90% (active) |
| Cc1ccc2nc3sc(=O)sc3nc2c1 | 48 | 66 | 99% (active) | 98% (active) | 96% (active) |
| Cc1nc2ccccc2cc1C[N+]12CN3CN(CN(C3)C1)C2 | 1 | 3 | 6% | 29% | 90% (active) |
| OCC(O)C(O)CO (stereo not given) (tested in a mixture with another compound) | -2 | -3 | -1% | -4% | 8% |
| O=Cc1ccc(C(F)(F)F)cc1.[C-]#[O+].[C-]#[O+].[C-]#[O+].[Cr] | 9 | 17 | 39% | 65% | 70% (active) |
| NC1=NCC(c2ccc(Cl)cc2)O1 (stereo not given) | -4 | -2 | -5% | -8% | 47% |
